Here are results for five molecules from ChEMBL document CHEMBL3988442, “University of Dundee, Small-Polar-MMV Screening Library” (2021).

For some assays here: Measured potencies and affinities stand elsewhere.

The target in assay [1] is T1, Methionyl-tRNA synthetase, putative (Leishmania donovani (strain BPK282A1)) (UniProt E9BF75).
T1 sequence (whole entry): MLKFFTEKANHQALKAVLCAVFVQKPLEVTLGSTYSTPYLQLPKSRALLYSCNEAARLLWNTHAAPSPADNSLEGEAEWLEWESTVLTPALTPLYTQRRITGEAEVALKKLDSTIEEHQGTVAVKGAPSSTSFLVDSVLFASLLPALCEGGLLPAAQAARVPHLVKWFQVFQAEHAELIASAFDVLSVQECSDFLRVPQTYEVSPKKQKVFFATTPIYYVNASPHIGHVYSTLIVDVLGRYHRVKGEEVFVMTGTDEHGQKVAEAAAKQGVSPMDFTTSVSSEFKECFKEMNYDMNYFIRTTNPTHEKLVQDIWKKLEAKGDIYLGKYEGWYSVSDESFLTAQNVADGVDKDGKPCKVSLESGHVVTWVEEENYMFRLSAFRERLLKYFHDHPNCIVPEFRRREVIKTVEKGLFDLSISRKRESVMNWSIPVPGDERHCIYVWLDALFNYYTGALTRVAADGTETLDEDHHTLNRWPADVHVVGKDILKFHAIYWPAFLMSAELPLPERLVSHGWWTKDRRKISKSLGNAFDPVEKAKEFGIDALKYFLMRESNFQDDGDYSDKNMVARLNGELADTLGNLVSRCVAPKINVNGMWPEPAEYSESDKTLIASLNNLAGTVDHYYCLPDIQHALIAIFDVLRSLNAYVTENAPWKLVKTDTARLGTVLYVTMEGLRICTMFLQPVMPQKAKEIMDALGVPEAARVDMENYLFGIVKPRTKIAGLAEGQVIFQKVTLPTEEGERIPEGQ
The assay can be described thus: Leishmania donovani Methionine tRNA synthetase (LdMetRS):v7. Dose response assay. In kind it is functional. Further details: conc 80 nM, time 150 minutes.

The target in assay [2] is AMP-activated protein kinase, AMPK (Homo sapiens) (UniProt P54646+O43741+P54619+Q9UGJ0+Q9Y478+Q13131+Q9UGI9). Put plainly: AMP-dependent Kinase enzyme assay. An in vitro enzyme assay that detects ADP turnover that is directly proportional to AMPK activity. This uses naive AMPK that is activated during the assay with MK-8722. In kind it is functional. Also noted: scale not given: direction of the effect not stated beside the values. Conditions: 30 µM.

The target of assay [3] is Protein translocase subunit SecA (Escherichia coli (strain K12)) (UniProt P10408). Put plainly: Assay to Identify E. coli SecA ATPase Inhibitors. To be noted: 30 µM. It is filed as functional. Further details: scale not given: direction of the effect not stated beside the values.
Sequence of Protein translocase subunit SecA (Escherichia coli (strain K12)) (P10408 whole entry): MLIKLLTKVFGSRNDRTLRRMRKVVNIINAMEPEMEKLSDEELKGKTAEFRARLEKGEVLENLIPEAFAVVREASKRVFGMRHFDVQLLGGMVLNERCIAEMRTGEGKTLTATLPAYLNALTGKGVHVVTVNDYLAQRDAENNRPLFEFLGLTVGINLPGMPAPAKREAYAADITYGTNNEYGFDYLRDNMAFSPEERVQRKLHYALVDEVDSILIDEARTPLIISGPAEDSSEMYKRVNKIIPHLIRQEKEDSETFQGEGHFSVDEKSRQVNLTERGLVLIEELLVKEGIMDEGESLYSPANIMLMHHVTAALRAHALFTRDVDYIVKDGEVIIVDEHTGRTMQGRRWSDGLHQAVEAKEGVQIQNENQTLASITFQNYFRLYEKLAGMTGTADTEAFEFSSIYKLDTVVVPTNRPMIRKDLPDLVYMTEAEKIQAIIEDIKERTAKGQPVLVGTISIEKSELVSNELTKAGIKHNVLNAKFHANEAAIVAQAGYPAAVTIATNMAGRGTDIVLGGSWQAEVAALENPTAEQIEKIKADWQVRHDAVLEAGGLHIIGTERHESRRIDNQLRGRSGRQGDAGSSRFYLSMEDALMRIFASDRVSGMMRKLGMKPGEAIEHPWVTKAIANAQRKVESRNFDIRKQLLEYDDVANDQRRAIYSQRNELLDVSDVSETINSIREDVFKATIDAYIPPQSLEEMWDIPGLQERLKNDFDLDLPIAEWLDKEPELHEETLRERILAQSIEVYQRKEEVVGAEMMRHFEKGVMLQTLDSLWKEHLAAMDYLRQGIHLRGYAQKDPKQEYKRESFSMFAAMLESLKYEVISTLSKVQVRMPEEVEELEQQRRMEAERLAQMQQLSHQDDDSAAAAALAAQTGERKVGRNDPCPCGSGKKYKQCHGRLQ
In assay [4] the target is T2, Ubiquitin-activating enzyme e1, putative (Leishmania donovani (strain BPK282A1)) (UniProt E9BSI1).
T2 sequence (whole entry): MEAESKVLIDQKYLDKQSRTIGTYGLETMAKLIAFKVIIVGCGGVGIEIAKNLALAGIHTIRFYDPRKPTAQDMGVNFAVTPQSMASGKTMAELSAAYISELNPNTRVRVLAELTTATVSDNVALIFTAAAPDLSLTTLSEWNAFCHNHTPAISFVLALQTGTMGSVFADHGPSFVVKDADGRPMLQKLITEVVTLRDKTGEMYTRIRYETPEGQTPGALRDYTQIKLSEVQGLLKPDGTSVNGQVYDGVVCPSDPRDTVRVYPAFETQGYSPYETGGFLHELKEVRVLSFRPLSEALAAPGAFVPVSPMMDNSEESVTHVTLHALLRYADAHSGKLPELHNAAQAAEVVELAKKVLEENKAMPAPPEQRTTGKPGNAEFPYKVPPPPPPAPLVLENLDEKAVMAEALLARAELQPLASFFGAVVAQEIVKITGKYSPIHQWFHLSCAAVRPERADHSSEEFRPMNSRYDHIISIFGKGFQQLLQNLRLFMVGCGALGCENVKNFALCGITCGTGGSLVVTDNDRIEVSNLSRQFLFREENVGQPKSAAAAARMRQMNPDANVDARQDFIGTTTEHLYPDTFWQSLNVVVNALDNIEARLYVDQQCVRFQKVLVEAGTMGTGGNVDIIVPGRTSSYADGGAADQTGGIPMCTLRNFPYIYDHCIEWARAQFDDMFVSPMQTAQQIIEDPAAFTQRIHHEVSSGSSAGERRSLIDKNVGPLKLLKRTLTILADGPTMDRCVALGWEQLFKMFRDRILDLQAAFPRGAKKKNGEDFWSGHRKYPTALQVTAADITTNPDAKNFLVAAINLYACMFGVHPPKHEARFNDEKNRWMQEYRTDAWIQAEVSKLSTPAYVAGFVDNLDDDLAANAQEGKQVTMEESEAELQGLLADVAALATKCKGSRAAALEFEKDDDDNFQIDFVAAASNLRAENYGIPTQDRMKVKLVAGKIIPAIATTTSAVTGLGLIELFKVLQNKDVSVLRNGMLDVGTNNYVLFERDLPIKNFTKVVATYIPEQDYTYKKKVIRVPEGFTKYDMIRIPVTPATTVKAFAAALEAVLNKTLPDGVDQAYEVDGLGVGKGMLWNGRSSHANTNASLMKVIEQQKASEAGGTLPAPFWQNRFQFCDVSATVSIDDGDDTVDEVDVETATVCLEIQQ
The assay can be described thus: Leishmania donovani Ubiquitin Activating Enzyme (LdE1). To be noted: 30 µM. In kind it is functional. Further details: scale not given: direction of the effect not stated beside the values.

The target in assay [5] is Sialic acid-binding Ig-like lectin 9 (Homo sapiens) (UniProt Q9Y336). Put plainly: Hs-Siglec9 ALPHAscreen SOP 20170721. Further details: scale not given: direction of the effect not stated beside the values. Conditions: 10 µM.
Sequence of Sialic acid-binding Ig-like lectin 9 (Homo sapiens) (Q9Y336 whole entry): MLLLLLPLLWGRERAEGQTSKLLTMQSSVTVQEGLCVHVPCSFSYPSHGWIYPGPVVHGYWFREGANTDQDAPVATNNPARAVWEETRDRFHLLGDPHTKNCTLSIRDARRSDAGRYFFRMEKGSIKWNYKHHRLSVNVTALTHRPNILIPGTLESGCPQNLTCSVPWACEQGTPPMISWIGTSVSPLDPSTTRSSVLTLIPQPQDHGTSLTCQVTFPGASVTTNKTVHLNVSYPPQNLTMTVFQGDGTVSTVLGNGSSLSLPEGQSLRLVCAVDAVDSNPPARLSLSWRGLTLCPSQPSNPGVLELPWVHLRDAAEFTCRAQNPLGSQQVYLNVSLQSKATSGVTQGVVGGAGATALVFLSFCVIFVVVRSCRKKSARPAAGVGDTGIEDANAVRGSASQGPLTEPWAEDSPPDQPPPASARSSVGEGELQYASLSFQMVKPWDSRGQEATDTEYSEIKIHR
The subject of assay [6] is Trypanosoma cruzi. The assay can be described thus: Trypanosoma cruzi phosphomannomutase and mannose-1-phosphate guanylyltransferase assay. Further details: scale not given: direction of the effect not stated beside the values. In kind it is functional. Conditions: 10 µM.
For assay [7], the target named is T3, Arginase-2, mitochondrial (Homo sapiens) (UniProt P78540).
T3 sequence (whole entry): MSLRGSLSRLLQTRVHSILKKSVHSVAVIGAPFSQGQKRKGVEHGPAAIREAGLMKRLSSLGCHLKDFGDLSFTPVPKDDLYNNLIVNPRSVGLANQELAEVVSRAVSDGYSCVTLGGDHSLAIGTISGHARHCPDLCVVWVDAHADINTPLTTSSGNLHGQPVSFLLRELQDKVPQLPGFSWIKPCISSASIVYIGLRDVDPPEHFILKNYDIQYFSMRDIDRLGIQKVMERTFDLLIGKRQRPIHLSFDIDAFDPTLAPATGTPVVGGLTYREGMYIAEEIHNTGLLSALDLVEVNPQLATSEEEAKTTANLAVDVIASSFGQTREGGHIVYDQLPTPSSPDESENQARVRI
The assay can be described thus: in vitro enzyme assay to detect the production of urea directly proportional to the activity of Arginase II. In kind it is functional. Further details: scale not given: in the data most compounds retested in dose-response had high values.

The target in assay [8] is T4, Proteasome subunit beta (Trypanosoma cruzi) (UniProt O96673).
T4 sequence (whole entry): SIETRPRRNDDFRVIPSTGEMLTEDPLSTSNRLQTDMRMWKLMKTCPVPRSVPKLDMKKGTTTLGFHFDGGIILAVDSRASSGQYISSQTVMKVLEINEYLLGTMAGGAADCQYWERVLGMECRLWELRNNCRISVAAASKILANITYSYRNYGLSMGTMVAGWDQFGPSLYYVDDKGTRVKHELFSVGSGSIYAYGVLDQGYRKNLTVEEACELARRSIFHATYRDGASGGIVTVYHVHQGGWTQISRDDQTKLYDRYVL
The assay can be described thus: Trypanosoma cruzi proteasome chymotrypsin-like activity (TcProtChymo) assay. In kind it is functional. Further details: scale not given: in the data most compounds retested in dose-response had high values. Conditions: 9.37 µM.

Assay [9] is filed under the species Homo sapiens. The assay can be described thus: To identify inhibition of the IFN signalling (Jak-Stat) pathway via expression of an eGFP reporter gene under the control of an IFN-stimulated response element (ISRE) containing MxA promoter. In kind it is functional. Further details: scale not given: direction of the effect not stated beside the values. To be noted: 30 µM.

Assay [10] deals with T5, Tyrosyl-tRNA synthetase, putative (Trypanosoma cruzi (strain CL Brener)) (UniProt Q4DSP6).
T5 sequence (whole entry): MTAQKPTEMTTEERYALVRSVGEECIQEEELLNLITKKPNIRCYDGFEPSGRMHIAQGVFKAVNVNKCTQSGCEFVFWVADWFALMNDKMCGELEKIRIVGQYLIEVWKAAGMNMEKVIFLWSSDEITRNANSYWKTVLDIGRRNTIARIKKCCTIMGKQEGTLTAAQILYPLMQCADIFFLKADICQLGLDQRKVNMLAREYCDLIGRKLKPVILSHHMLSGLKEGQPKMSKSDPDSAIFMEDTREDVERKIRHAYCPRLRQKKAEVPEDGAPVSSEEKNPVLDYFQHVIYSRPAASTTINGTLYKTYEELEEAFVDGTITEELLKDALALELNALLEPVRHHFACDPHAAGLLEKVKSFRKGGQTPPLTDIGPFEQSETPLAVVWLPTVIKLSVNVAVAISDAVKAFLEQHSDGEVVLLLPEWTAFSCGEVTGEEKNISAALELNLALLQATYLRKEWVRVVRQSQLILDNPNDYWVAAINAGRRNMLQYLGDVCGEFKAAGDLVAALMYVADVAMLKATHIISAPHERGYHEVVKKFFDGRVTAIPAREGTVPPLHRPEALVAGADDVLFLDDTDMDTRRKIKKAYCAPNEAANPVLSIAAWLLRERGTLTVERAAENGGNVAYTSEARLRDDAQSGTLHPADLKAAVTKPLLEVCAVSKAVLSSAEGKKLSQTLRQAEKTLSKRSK
The assay can be described thus: Trypanosoma cruzi tyrosyl tRNA synthetase (TcYRS) _High Tyrosine SOP. Conditions: 30 µM. Also noted: scale not given: in the data most compounds retested in dose-response had high values. It is filed as functional.

Assay [11] has as its target T5, Tyrosyl-tRNA synthetase, putative (Trypanosoma cruzi (strain CL Brener)). Put plainly: Trypanosoma cruzi tyrosyl tRNA synthetase (TcYRS) SOP. It is filed as functional. Further details: scale not given: direction of the effect not stated beside the values. Conditions: 30 µM.
In assay [12] the target is Chromo domain-containing protein 1 (Saccharomyces cerevisiae (strain ATCC 204508 / S288c) (Baker's yeast)) (UniProt P32657). Put plainly: ScCHD-1 Enzyme Inhibition Assay. It is filed as functional. Further details: scale not given: in the data most compounds retested in dose-response had high values. Conditions: 30 µM.
Sequence of Chromo domain-containing protein 1 (Saccharomyces cerevisiae (strain ATCC 204508 / S288c) (Baker's yeast)) (P32657 whole entry, the tested form may be a part): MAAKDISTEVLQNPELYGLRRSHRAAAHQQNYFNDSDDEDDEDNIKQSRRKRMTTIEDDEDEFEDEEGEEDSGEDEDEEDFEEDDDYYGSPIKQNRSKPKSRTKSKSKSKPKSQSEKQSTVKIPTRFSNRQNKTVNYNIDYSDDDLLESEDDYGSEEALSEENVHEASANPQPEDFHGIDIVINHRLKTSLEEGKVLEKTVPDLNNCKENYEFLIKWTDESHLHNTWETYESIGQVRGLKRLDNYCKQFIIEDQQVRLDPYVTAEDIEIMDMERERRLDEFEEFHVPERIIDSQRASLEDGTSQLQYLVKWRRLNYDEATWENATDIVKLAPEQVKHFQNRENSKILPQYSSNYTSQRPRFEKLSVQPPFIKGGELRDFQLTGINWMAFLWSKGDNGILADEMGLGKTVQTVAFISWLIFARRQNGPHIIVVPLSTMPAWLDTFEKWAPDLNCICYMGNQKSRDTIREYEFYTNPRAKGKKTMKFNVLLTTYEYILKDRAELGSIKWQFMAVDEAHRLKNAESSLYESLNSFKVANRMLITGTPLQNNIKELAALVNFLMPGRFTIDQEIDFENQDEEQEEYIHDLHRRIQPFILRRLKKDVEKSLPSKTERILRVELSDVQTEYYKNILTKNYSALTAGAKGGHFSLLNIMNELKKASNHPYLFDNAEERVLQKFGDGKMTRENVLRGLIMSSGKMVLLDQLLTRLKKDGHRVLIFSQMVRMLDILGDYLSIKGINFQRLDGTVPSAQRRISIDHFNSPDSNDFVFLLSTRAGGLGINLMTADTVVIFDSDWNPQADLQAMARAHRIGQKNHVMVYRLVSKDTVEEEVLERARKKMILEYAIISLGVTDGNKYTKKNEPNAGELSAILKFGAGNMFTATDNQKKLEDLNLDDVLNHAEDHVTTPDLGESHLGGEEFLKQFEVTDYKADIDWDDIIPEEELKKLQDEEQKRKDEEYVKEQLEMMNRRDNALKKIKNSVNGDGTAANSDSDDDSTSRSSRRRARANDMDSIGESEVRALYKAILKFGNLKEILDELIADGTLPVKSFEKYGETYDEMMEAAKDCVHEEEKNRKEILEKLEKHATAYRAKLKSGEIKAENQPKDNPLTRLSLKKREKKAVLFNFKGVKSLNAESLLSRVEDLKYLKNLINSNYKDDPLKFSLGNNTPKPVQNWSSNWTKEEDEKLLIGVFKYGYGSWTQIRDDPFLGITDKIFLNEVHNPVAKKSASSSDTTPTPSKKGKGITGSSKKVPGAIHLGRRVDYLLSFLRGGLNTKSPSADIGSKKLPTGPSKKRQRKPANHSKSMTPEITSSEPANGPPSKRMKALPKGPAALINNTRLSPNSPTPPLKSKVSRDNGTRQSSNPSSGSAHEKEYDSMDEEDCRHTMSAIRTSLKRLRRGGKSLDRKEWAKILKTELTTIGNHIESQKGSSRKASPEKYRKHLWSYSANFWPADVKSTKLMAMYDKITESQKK

Regarding `Cc1c(C(=O)O)sc2nc(Cc3ccccc3)nc(N)c12`, the PXC50 in assay [1] (MAX_EFFECT 1.767676768) and in [1] (MAX_EFFECT 2.040816327) was < 4 each time. Besides, the Percent Effect in assay [2] was found to be 4.73%.

As to `CC1CCCN(CC(=O)N2CCC(c3ncc4c(n3)CCNC4)CC2)C1` (stereo not drawn), the PXC50 in assay [1] (MAX_EFFECT 4.401408451) and in assay [1] (MAX_EFFECT 5.700712589) was < 4 throughout. Also, the Percent Effect in [3] was -3.77%; in assay [4] it was 2.67%; in [2], 14.5%; in [5] it was -3.5%; in assay [6], 0.394%; in assay [7] (33.3 µM), -0.699%. Further, the Percent Effect is 5.02% in [8]; 3.99% in assay [9]; -1.06% in [10]; -3.85% in assay [11]; 2.27% in assay [12].

For `Cc1cc(C)n(C2CN(Cc3noc(-c4ccccc4)n3)C2)n1`, the Percent Effect in [3] was -4.45%; in [4], -7.79%; in assay [2], 3.83%; in assay [5], 3.24%; in assay [6] it was -6.39%; in assay [7] (30 µM), 5.95%. The Percent Effect was -5.52% in [7] (33.3 µM); 14.3% in [8]; 5.29% in [9]; 3.23% in [10]; 1.24% in assay [11]; -0.0991% in [12].

As to `Cc1ccc(CN2CCC(F)(F)C3(CCN(c4cnccn4)C3)C2)o1` (stereo not drawn), the PXC50 in assay [1] (MAX_EFFECT 8.551068884) and in [1] (MAX_EFFECT 15.66901408) was < 4 in each case. In addition, the Percent Effect was -2.38% in assay [3]; 2.7% in assay [4]; 11.5% in [2]; 1.13% in assay [5]; 0% in assay [6]; 3.33% in [7] (33.3 µM). Besides, the Percent Effect in assay [8] was -3.13%; in [9], 0.47%; in assay [10] it was 5.94%; in assay [11], 3.66%; in assay [12], -2.36%.

With `FC(F)(F)C1CCc2nnc(CNCc3ccsc3)n2C1` (stereo not drawn), the Percent Effect is -4.02% in [3]; 16.2% in assay [4]; 1.38% in [2]; 30.8% in assay [5]; 5.18% in [6]; 5.95% in assay [7] (30 µM). The Percent Effect in [7] (33.3 µM) is 10.2%; in assay [8] it was 10.4%; in assay [9], -8.39%; in assay [10] it was 5.38%; in assay [11], 16.1%; in [12], -13.2%.
